Screening results: PubChem, National Center for Advancing Translational Sciences (NCATS)
IL-1B inflam inh – inhibitors of inflammasome signaling (IL-1 beta secretion) | THP-1 LPS/ATP IL-1B secretion, AlphaLISA, 16 h; active compounds read low | activity change, % at 57.5 µM | 4.7% of 360,000 active; in the data active means activity change below about -50%; inconclusive means mostly about -30% to -49%
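THP-1 cells pretreated 1 hr with compounds (up to 57.5 uM final), then stimulated with LPS (250 ng/mL final) plus ATP (1.25 mM final); secreted IL-1B measured by AlphaLISA after 16 hr, decreased signal indicating inhibition.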
D3 ag – activates the human D3 dopamine receptor; P35462; D3R DiscoveRx beta-arrestin cells, luminescence, 90 min; max activation, %; 0.58% of 410,000 active; AID 652048; in the data active means max activation above about 30%
Target sequence (P35462 whole entry, looked up): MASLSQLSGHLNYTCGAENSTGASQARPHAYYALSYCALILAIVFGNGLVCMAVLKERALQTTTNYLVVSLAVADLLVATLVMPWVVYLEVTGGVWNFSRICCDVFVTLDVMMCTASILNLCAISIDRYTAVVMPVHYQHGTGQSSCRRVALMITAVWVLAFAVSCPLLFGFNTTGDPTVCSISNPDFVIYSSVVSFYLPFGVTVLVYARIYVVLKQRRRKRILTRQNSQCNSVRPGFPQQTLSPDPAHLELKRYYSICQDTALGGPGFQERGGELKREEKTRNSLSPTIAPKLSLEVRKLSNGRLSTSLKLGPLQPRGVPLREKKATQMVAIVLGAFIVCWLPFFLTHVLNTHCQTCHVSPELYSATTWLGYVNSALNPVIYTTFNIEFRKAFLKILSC
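Agonist mode: compounds and dopamine controls were applied to plated cells for 90 min at 37 degrees C after an overnight attachment at 1500 cells/well. Luminescent read-out followed 30 - 60 minutes at room temperature with DiscoveRx detection reagent.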
TDP1 cell noCPT – qHTS for Inhibitors of human tyrosyl-DNA phosphodiesterase 1 (TDP1): qHTS in cells in absence of CPT | Potency, µM (series often up to 46.2 µM), usual class: inhibitors | DT40 Tdp1-/- hTDP1 cells, no CPT, ATP luminescence, 48 h | AID 686978, 2013 | 15% of 420,000 active; further: nearly all actives have a fitted effect of over 55% in size
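Readout: luminescence from CellTiter-Glo after 30 min in the dark at RT. Cells: DT40 Tdp1-/- with stable hTDP1, 400/well. Exposure: compounds alone, ≥48 hr, 37 °C.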
DRD3 antagonist – D3 dopamine receptor (human) antagonism. 2.5% of 360,000 active. max response, negative = inhibition, %. D3R cells, DiscoveRx beta-arrestin luminescence, antagonist mode; active compounds read low. AID 652054; in the data active means max response below about -50%; inconclusive means no clear call, values can overlap the other calls
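Cells expressing the human receptor were seeded at 1500 cells/well, incubated overnight at 37 degrees C in 5% CO2, then exposed to library compounds with dopamine controls for 90 minutes at 37 degrees C before luminescent detection.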
DT40 TDP1 CPT – DT40-hTDP1 cell growth loss with CPT; Potency, µM (top dose mostly 46.2 µM), hits mostly inhibitors; 12% of 420,000 active; chicken DT40 Tdp1-/-;hTDP1 cells + 20 nM CPT, ATP luminescence, 48 h; further: nearly all actives have a fitted effect of over 55% in size
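Chicken DT40 Tdp1-/- cells stably complemented with human TDP1 were seeded at 400 cells/well in medium containing 20 nM camptothecin, exposed to pin-transferred compounds, and grown at 37 °C for at least 48 hr. Viability was read as ATP luminescence.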
ClpP mod – qHTS Assay for Activators of ClpP; Potency, µM (highest dose often 57.5 µM); AID 651965, 2013; ATP-dependent Clp protease proteolytic subunit (Bacillus subtilis (strain 168)), P80244; 1.9% of 340,000 active; purified B. subtilis ClpP, FRET peptide cleavage, 20 min; active means well fitted falling curve with a large enough effect; inconclusive means small, poorly fitted or top-dose-only effect; inactive means no such curve, though single readings can be large or run the other way; further: the source files actives as falling curves though it sought activators and does not explain the sign; nearly all actives have a fitted effect of over 65% in size
Target sequence (P80244 whole entry, looked up): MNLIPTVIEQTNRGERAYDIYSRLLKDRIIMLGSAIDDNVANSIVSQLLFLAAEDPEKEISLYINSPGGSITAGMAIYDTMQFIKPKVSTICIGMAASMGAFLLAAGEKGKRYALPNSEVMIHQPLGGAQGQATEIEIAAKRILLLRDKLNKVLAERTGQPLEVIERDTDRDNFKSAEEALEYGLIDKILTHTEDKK
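Buffer: 100 mM Tris/HCl pH8, 100 mM KCl, 0.05% low protease BSA, 2.5% glycerol, 0.01% Tween-20. ClpP 10 microg/mL final; 20 min RT; delta FRET normalized to ADEP and DMSO controls.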
A number is an active result; 0 = inactive; ? = inconclusive; - = no result shown; [ ] = dose if it differs, or a comment. Rows were chosen to be rich in hits. Some 21% of all compounds tested hit in one or more screens of this group. Unless noted, the call rests on the fitted dose curve; in most records, active means well fitted inhibition curve with a large enough effect; inconclusive means small, poorly fitted or top-dose-only effect; inactive means flat fitted curve, though single readings scatter.

SMILES	IL-1B inflam inh	D3 ag	TDP1 cell noCPT	DRD3 antagonist	DT40 TDP1 CPT	ClpP mod
O=C(NNc1ccc(F)cc1F)c1cccs1	-	-	0	-	0	0
CN(CC(=O)Nc1c(F)cccc1F)Cc1cccs1	0	0	0	0	0	-
c1ccc2c(c1)ncn2CCC1CCCCC1	0	0	21µM	0	26µM	0
COC1CC(=O)C2OC(c3ccccc3)OCC2O1 (stereo not drawn)	0	0	0	0	0	0
COc1ccc(CNC(=O)CN2C(=O)CSc3ccc(S(=O)(=O)N(C)C)cc32)cc1	-	0	0	-	0	0
CCOCCn1ccc2c(OCC(=O)Nc3cc(C)cc(C)c3)cccc2c1=O	-	0	?	-	0	0
Cc1sc2ncn(CC(=O)N3CCN(c4cccc(Cl)c4)CC3)c(=O)c2c1S(=O)(=O)N1CCN(c2ncccn2)CC1	-	0	0	-	0	0
N#Cc1cccc(C(=O)C(=O)N2CCC(Cc3ccccc3)CC2)c1	0	0	?	0	?	0
Cc1cc(C)c(S(=O)(=O)N2CCN(c3ccc([N+](=O)[O-])c(-n4nc(C)cc4C)c3)CC2)c(C)c1	0	0	20.6µM	0	25.9µM	0
CC(C)C[C@H](NC(=O)c1nc[nH]c1C(=O)N1CCNCC1)C(=O)OC(C)(C)C	0	0	0	-54	0	0
O=S(=O)(c1ccc(Cl)cc1)N1CN(CC2CCCO2)c2nc3ccccc3nc21 (stereo not drawn)	0	0	0	0	?	0
Cc1ccn2c(Nc3ccccc3C)c(-c3ccccc3)nc2c1	-	0	?	-	20.6µM	0
CC(=O)c1c(O)cc(O)cc1O	0	0	0	0	0	0
Cc1cccc(N2CCN(S(=O)(=O)c3c(C)[nH]c(C)c3C(=O)N3CCCCC3)CC2)c1C	-51	0	?	0	21µM	0
COc1ccc(CCN(C)C(=O)Cc2ccc(-c3ccccc3)cc2)cc1OC	-55	0	16µM	0	18µM	-
COc1cccc(N2CCN(C(=O)C3Cc4ccccc4N3C(C)=O)CC2)c1 (stereo not drawn)	-	0	0	-	?	0
Cn1c(=O)[nH]c(=O)c2c1nc1n2CC(COc2ccc3ccccc3c2)O1 (stereo not drawn)	0	0	0	0	0	-
O=C(Cc1ccccc1)N[C@@H]1c2ccccc2CC[C@@H]1OCc1ccccc1	0	0	0	-90	0	0
COc1ccccc1NS(=O)(=O)c1cc(NC(=O)c2cccnc2)ccc1N1CCCCC1	?	0	23µM	0	?	-
COc1ccc(/C=N/NC(=O)c2ccccc2OCc2ccccc2)c(OC)c1	0	0	18.4µM	0	?	-
COc1ccc(OC)c(NC(=O)CCN2CCN(CCO)CC2)c1	0	0	0	0	0	0
O=C1c2ccccc2-c2nnc(-c3ccc(F)cc3)cc21	0	0	9.2µM	0	?	-
Cc1cccc(Cn2c(C)nc3c(N)c(C)c(C)cc32)c1	0	0	16µM	0	0	-
O=C(Nc1cccnc1)c1ccc(N2CCCC2)c([N+](=O)[O-])c1	0	0	0	0	0	-
O=C(CSc1nnc(-c2ccccc2)o1)c1cccc([N+](=O)[O-])c1	-	0	?	-	0	0
SMILES	IL-1B inflam inh	D3 ag	TDP1 cell noCPT	DRD3 antagonist	DT40 TDP1 CPT	ClpP mod
C=CCOc1nc2c(c(=O)n(Cc3ccc(Cl)c(Cl)c3)c(=O)n2C)n1C	0	0	23µM	0	16µM	0
CCCC[C@@H]1C[C@H]1[C@@H](NC(=O)c1cccs1)c1ccc(Cl)cc1	0	0	15µM	0	29µM	0
Cc1nc2ccccc2n1CC(=O)NN	0	0	0	0	0	0
Brc1cccc(/C=N/Nc2nn[nH]n2)c1	0	0	0	0	0	0
O=C(CSCc1ccc(F)cc1)N1CCN(c2ccccc2F)CC1	-	0	26µM	-	21µM	0
COC(=O)c1cc(NC(=O)c2cc3sccc3n2Cc2ccc(Cl)cc2)cc(C(=O)OC)c1	-	0	?	-	?	?
CCC(NC(=O)c1ccccc1NC(=O)C(C)(C)C)C(=O)N1CC(C)OC(C)C1 (stereo not drawn)	0	0	0	0	0	-
COc1ccc(-c2cc(C(F)(F)F)nc(SCC(=O)Nc3cc(C)on3)n2)cc1OC	0	0	0	0	0	13µM
CC(C)C(=O)N(c1cc2sc(=O)oc2c2ccccc12)S(=O)(=O)c1cccs1	0	0	12µM	0	18µM	0
Cc1cc(C)c(C(N)=O)c(SCC(=O)c2ccc(Cl)cc2)n1	0	0	?	-60	?	0
CN(C)C(=O)c1ccc(NC(=O)Cn2nnnc2-c2ccccc2F)cc1	-	0	18µM	-	15µM	0
CCCC1/C(=N/O)CC(c2ccccc2)NC1c1ccccc1 (stereo not drawn)	-98	0	4.1µM	0	?	-
Cc1cccc(N2CCN(C(=O)CN3C(=O)NC(C)(C4CC4)C3=O)CC2)c1C (stereo not drawn)	0	0	?	0	?	0
COc1cc(/C=C/CN2CCN(Cc3ccc(C)o3)C(CCO)C2)ccc1O (stereo not drawn)	0	0	0	-61	0	0
Cc1ccc(-n2nc(CO)c(C(=O)NCC(c3ccccc3)c3ccccc3)n2)cc1	-	0	?	-	?	0
CCOC(=O)N1CCC(N2CCN(S(=O)(=O)c3ccc([N+](=O)[O-])cc3)CC2)CC1	0	0	?	0	13µM	0
CC(C)C(c1nnnn1C1CCCC1)N1c2ccccc2CC1C (stereo not drawn)	0	0	13µM	0	21µM	0
CCN1C(=O)C(O)(CC(=O)c2ccc3c(c2)OCCO3)c2ccccc21 (stereo not drawn)	0	0	0	0	0	0
O=C(NCCN1CCOCC1)C(=O)c1c[nH]c2ccccc12	0	0	0	0	0	-
CCCCN(C)C(=O)Cn1cnc2sc(C)c(S(=O)(=O)N3CCN(c4ccccc4OC)CC3)c2c1=O	0	0	23.1µM	0	23.1µM	0
COc1ccc(-c2cc(NC=O)c3ncc(-c4cccc(C(F)(F)F)c4)n3c2)c(OC)c1	0	0	14.6µM	0	18.4µM	?
Cc1cc(N2CCN(c3ccccn3)CC2)n2c(nc3ccccc32)c1C#N	0	0	18µM	0	?	0
NC(Cc1ccc(F)cc1)c1csc(Nc2cc(NCc3ccco3)ncn2)n1 (stereo not drawn)	-55	0	21µM	0	23µM	0
